B1: design_619_5728adc2-0aea-404f-92dd-a4575c53f550_2058_dldesign_0_cycle1_af2pred (protein)
chain: AAVAQSQLQITQNLVAWALSQLTTYGPAQGATIAKAVRDLALAAGLPEAVADELAAGAAGTAAEAKAKGAQAVALAQAAVAA
B2: design_619_5728adc2-0aea-404f-92dd-a4575c53f550_2359_dldesign_0_cycle1_af2pred (protein)
chain: SQAQGELLEAVKYASKAMKLDPALAPQLQQAINLLVRAIVLLAQGDEAQAAEEAKKAAKLFEEAAKKASPEAAKELKKAAKEAEKAI
B3: design_620_fbd04095-bef7-46a9-992d-f2cb8915922f_77_dldesign_0_cycle1_af2pred (protein)
chain: DAVTAQIKALGAAGVAQARADPENAVAIASRTNAQIWGLILAAGADAAASAVALEATRANAEAVRETTAAAAAAAAAAAAAAAA
B4: design_619_5728adc2-0aea-404f-92dd-a4575c53f550_2492_dldesign_0_cycle1_af2pred (protein)
chain: AIADEIIALARAAAEAADPEESTRLMREAAELAVEKFPELTPEEANAVIGEFLEAAARASPEAAVIATRAAARLGAQLAA
B5: design_620_fbd04095-bef7-46a9-992d-f2cb8915922f_119_dldesign_0_cycle1_af2pred (protein)
chain: REAAAEELRRLAEEARRLGEAGTPEVRSMARMMATAMEVIARGGNVELALEALRAAAAGIANDGKFGAEMEELARRAEEAVR
B6: design_619_5728adc2-0aea-404f-92dd-a4575c53f550_2329_dldesign_0_cycle1_af2pred (protein)
chain: SALTKKIEEKATKLVEEAAKTTPEEARKLATEALEIAKQSPEALSALAVELLKAAAKATPEVAAVLREVAAQAMRTAIEIARA
B7: design_620_fbd04095-bef7-46a9-992d-f2cb8915922f_158_dldesign_0_cycle1_af2pred (protein)
chain: IDTQANLELAKKSFNAALAQARRFAKTDRQAALAALKSAEVYAEAAEAADPAAGEELRKKVEEARKEIEAA
B8: design_620_fbd04095-bef7-46a9-992d-f2cb8915922f_329_dldesign_0_cycle1_af2pred (protein)
chain: SAESQAKAEELLREAFKRITELADAAAKSGTEEELAKAKKEMEEIAEKVEKEAGPGAGELARNYLKTQLAAAKAAIAAAK
B9: design_620_fbd04095-bef7-46a9-992d-f2cb8915922f_681_dldesign_0_cycle1_af2pred (protein)
chain: AAAEAAAAAAAAAAAAEAAARAARGREIMVRTVEAIVRQARASPDGLRLARIALRVAESAGDEEAIALARAALAELEAA
B10: design_620_fbd04095-bef7-46a9-992d-f2cb8915922f_592_dldesign_0_cycle1_af2pred (protein)
chain: SMAEEAARAEKAAAFREQAEAILAQAQANAADAEKLQQLGQQAVELAEEAAALGDQEAAQAALRAAAQINALLVQAQ
B11: design_620_fbd04095-bef7-46a9-992d-f2cb8915922f_254_dldesign_0_cycle1_af2pred (protein)
chain: AERLRAAAERLEAAAAATPEAAEAALAEAAALAEEVAAEYPGLGQLILNTLRQAAGLSPEERARAVARQFRALADYL
B12: design_620_fbd04095-bef7-46a9-992d-f2cb8915922f_187_dldesign_0_cycle1_af2pred (protein)
chain: GEARRQFAEDTAAAAKQAAALYAADPEKAQQVKDAADKAVAAAESGEDAQLAGLSAIKVYQALVEAQKAA
B13: design_619_5728adc2-0aea-404f-92dd-a4575c53f550_2222_dldesign_0_cycle1_af2pred (protein)
chain: MENLEKAKELLEKAEAYVKAAAASDLATAQALLGQAVAAGQEAVELLKDSPIYPEVSRKVVELIRAGLAAVAAKA
B14: design_619_5728adc2-0aea-404f-92dd-a4575c53f550_2217_dldesign_0_cycle1_af2pred (protein)
chain: DPAAALEKRTAAAMLAQAKAAVDADPALGRQRIANMEQLGKASPALAPYLLPAAEEARAYLAAKEAAAAA
B15: design_620_fbd04095-bef7-46a9-992d-f2cb8915922f_328_dldesign_0_cycle1_af2pred (protein)
chain: DPKAQAQATAETLAKQAKKAATEALKLAKELGDKETAEKMKEIIKKVEELLEKAKKGTAEEAGAAALEILKLLSEARKELEKLKKKA
B16: design_620_fbd04095-bef7-46a9-992d-f2cb8915922f_548_dldesign_0_cycle1_af2pred (protein)
chain: MNASERVIARAEAIIAEAAALGAAHPAMAGETAAIQALARSAARMARSGEHIEDAEKAVEVAEAMLAATAARAAALAA
B17: design_620_fbd04095-bef7-46a9-992d-f2cb8915922f_347_dldesign_0_cycle1_af2pred (protein)
chain: DAVAAGQALLYAAKSQGYIGKAKKAVKEGKLEEAKEYAEKAEEYAKKSEEYAKQSGDAAVQAQAKKVQEQVKKTKEEVKKAE
B18: design_619_5728adc2-0aea-404f-92dd-a4575c53f550_1976_dldesign_0_cycle1_af2pred (protein)
chain: SPALLAARKAITETAAATINALTDPAAANLVGRAMIQGLQLAQQGEAAGAHAAAAVAALALVEAAAAAARALDAAAA
B19: design_620_fbd04095-bef7-46a9-992d-f2cb8915922f_36_dldesign_0_cycle1_af2pred (protein)
chain: AAEEALKKLKELAEKTKKVAEEAGKVNPALAPEADFLSALAEAALNYAKKNAASPDFEKIAKKQLEQIKKALERAEKLLKEAKAQAA

Target: CD276, Q5ZPR3
Sequence (Q5ZPR3 whole entry): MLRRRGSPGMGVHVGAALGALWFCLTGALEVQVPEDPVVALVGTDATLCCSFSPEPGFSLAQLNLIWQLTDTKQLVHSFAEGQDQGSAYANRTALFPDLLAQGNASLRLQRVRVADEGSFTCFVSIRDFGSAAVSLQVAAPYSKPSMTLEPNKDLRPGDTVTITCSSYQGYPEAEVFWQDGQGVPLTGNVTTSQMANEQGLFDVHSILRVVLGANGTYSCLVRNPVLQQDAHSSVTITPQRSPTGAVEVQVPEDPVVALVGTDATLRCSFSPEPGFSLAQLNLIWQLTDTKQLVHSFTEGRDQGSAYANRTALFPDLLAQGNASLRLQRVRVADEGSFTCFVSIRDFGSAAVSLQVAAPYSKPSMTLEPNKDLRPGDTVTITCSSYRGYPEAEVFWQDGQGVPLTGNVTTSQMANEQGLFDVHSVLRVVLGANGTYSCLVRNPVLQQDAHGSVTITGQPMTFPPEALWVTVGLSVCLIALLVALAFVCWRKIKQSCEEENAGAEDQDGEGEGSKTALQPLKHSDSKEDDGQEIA

Binding in a display sort, active:
B6 binds

Binding in a display sort, inactive:
B1 not found
B2 not found
B3 not found
B4 not found
B5 not found
B7 not found
B8 not found
B9 not found
B10 not found
B11 not found
B12 not found
B13 not found
B14 not found
B15 not found
B16 not found
B17 not found
B18 not found
B19 not found
